In the supplement of paper PMC12632987:

T1: USP38, Q8NB14
T1 chain: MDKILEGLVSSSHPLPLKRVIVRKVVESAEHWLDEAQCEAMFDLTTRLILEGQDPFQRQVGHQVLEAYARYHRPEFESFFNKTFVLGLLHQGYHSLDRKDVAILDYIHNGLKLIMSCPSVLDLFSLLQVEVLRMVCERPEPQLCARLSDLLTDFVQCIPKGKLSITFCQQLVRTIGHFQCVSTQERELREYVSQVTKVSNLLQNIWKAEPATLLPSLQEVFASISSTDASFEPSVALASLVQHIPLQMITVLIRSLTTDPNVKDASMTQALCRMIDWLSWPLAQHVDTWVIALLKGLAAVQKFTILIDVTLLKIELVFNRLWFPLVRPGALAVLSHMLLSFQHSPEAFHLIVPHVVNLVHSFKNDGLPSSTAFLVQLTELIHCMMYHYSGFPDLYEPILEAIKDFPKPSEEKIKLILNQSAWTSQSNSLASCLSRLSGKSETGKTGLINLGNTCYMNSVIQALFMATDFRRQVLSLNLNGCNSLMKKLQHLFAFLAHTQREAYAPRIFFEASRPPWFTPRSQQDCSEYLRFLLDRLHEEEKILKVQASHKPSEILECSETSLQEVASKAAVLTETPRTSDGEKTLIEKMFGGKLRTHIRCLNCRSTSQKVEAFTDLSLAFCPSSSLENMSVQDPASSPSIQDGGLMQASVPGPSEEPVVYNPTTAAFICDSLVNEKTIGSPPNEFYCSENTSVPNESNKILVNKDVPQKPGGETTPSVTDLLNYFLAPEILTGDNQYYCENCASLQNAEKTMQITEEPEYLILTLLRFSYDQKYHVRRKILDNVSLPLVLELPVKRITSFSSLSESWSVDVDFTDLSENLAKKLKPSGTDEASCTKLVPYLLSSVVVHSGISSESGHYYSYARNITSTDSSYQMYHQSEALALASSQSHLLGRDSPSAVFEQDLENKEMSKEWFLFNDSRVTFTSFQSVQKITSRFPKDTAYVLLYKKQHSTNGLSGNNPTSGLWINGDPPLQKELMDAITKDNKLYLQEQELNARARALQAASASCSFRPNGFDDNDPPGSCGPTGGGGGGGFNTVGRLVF

B1: usp_38_diff_out_15_114_139 (protein)
chain: SEEEEAEEELRKLEIEQGKKVAEDLLAELERLAKEGRLTPAREERLLLGLKGLAKLAIELKDKELAELVLKALEAFAKISSPEHRKEAEKLAKELKEAMA
B2: usp_38_diff_out_15_85_147 (protein)
chain: ALEELRRELEEAIREARRLLEEARKLLAEKTPEALKAAREALDRAAEHLGRAAELLRELRRAGADPAELARLQAELDELVDEYEKLALELFEKEIELQEA
B3: usp_38_diff_out_15_17_145 (protein)
chain: DEEARRLELEAERAAMDAVIADARATLTRLAAKAKAAGWAEVAAEYEAAIAALDAGDLEAAAEHLERAARLLWDKNPRDATIAGGLAYALRRKVELDRLE
B4: usp_38_diff_out_14_75_130 (protein)
chain: SMKEELEKRLEELEERLKELEEKGVLTGRTVVELGGVLYVARLAIEAGDLETAEKLLEIAEKALEDPENAKEILDENEDFIVSTHIELELRRIEEEEAAR
B5: usp_38_diff_out_14_75_138 (protein)
chain: SREEELRKRLEEAEARLAELVAQGKITGRKEVELRGILHIAREAIEAGRLEEAEKLLDIAEEALENPEKAKEIIDENEDFIVSTAKELALREIEEEEKRR
B6: usp_38_diff_out_14_54_123 (protein)
chain: SEELEELLEEARRALEEARRALREAERLLREGGPLEEVREALDRAARAIGRLGEALRRARALATDPEVLKELERLEKEADELVDRYTELARRALEMEAER
B7: usp_38_diff_out_15_17_144 (protein)
chain: DPESEALYREALRANIASVFDEAAAIAAKRAARAEAEGNAELAAALRRLRDLLEHRDETPLADIAAAARELAALAEEAGDYRTAAIAGGVAAAAEELAEL
B8: usp_38_diff_out_15_42_146 (protein)
chain: SQLEEELRLIVEAMEAERDRVVADVATLPEAKLKRLARRNLEGAKGEAERTGDPVAAEIAALYEEGLANPATLKAKMQEAVRLTYDRAIAEVRRRMEEEA
B9: usp_38_diff_out_15_114_140 (protein)
chain: SAEEEAAEELRQREIAAGRDVARDLLAELRELKKRGRLTPAREERLLLGLEGLARLAIELGDEELARLVLEALDAFAEISDPETQARARALRAELEAAMA
B10: usp_38_diff_out_15_85_150 (protein)
chain: TPEELKAEIEREIEEAERLLERAEELLRDPEAPLEEIRRVLDEAAEALGRADHLARELRRLSPEYRAYVEEVLKRLDELVDRLEELAREAFLREADELEA
B11: usp_38_diff_out_14_75_136 (protein)
chain: SEREELRARLAAARARLDALVAAGVISGRLEVELGAVLHVAALAIEAGDLETARRLLDIVEAALADPARAREILRAAEDFIVDAYKRLELRRIEEEEEER
B12: usp_38_diff_out_14_2_98 (protein)
chain: AEEELKKATEETLKVLDEAIKKAKELKERVKKDPSLAEEAREELFKAWDKAADAVGELAKLMEEHRELRELNKKAVEEVNKKLTELTEELLEALELAAEA
B13: usp_38_diff_out_14_54_128 (protein)
chain: DEEIERLLEEARKKLEELKKLKEELKKLVKAGASMEEIFAAYDKAADAAAAAGEAIRRLRKLSTDPEVKEEARKLEEEVNKLLDEVTELVTEALERAAER
B14: usp_38_diff_out_14_75_132 (protein)
chain: SEKEELEKRLEELEKRLEELEKEGKLTGRLVVELGGVLHVAREAIEAGKLETAKKLLEIAEQALEDPERAREILRENEDFIVDTYKELALEEIEKEEAER
B15: usp_38_diff_out_14_54_127 (protein)
chain: DEEIKRLLEEARKYLEEAKKALAELKELVAAGAAPEEVFAAYDKAADAIAKAGEAIRRLMRLSTDPEVRKEAREIQEEADKLVDEMTEAVTAAQEKAAEA
B16: usp_38_diff_out_15_85_149 (protein)
chain: KIEELKKQLQAAIDEAEALLAEAEALLKKGTPEALEAARKALDAAAKAIGQADQLLRELRKAGADKEELEAYQKRLDALTDRYEALARELFEKEMELQEK
B17: usp_38_diff_out_15_114_141 (protein)
chain: SAEEEAAAELREREVAAGLAVARDLLAELEELARRGRLTPAREERLLLGLRGLARLAIELGDRELAEEVLRALDAFAAIASPELRAEAEALRAELEAAMA
B18: usp_38_diff_out_14_75_129 (protein)
chain: SEREKLEERLEAAEARLAALVAAGVISGRTEVKLGAVLHVARLAIEQGDLETAEKLLEIVEKALADPANADKILDENEDFIVSTYKELALRELEEEEKKR
B19: usp_38_diff_out_14_54_126 (protein)
chain: SERLRRLLEEARRKLAEAERYLEEAEKALEEGAPLEEIERLLDEAARALGAAARALREAATLATDPESRAELEELRARADELTDRYTELAREAFLRRLEE
B20: usp_38_diff_out_15_85_152 (protein)
chain: SPEEIKKEIKKEIEKAKELIKEAKKLLKDPNAKLEEIRKVLDEAAKALGKAEYLARELRKLSPEYREEVKEYLKELDELVDELEKLEREAFLRMAEEQEA
B21: usp_38_diff_out_14_75_135 (protein)
chain: SEREELERRLEELEERLARLVAEGVISGRTEVKLGAVLHVARLAIEEGRLEEARKLLEIVERALADPERADEILEENEDFIVSTYLELELRRLAEEEAKR
B22: usp_38_diff_out_14_2_99 (protein)
chain: AKEELEKATKETLKVLKEAIKKAKELLKEVKKDPSKAEEATKKLFEEWDKAADAVGKLAKLIEEHKEERKLNKEAIEKVNKELTELTKVTLEALEEAAKA
B23: usp_38_diff_out_14_75_137 (protein)
chain: SRKEELRERLAEARARLDALVAEGRITGRLEVELRGILHIAEEAIEAGRLEEAERLLDIAERALDDPANARAIIRANEDFIVSTAKKLDLERIEEEEERR
B24: usp_38_diff_out_14_54_124 (protein)
chain: MEELERLLEEAERALREAEEALERAERLLEEGGPLEEIRRELDRAARAIGRLGEALRRARALATDPEVKKRLEELEKKADELVDRYNELARRALEMEAER
B25: usp_38_diff_out_14_54_125 (protein)
chain: MEELEKLLKEAEKALKEAEKALAAAEALLEAGGPLAEIRALLDAAARAIGAAGEALRKARALATDPEVKKKLEELRKRADELVDRYNELARRALEREAAA
B26: usp_38_diff_out_15_85_151 (protein)
chain: SPEELKKKIEEKLEEARRLLEEARRLLADPNAPLEEIRKVLDEAARALGEAEHLARELRKLSPEYREEVEKYLKELDELVDELEALAREAFLREAEAQEA
B27: usp_38_diff_out_15_85_153 (protein)
chain: SPEEIKKEIEREIEEAERLIEEARRLLEDPEAPLEEVREVLDEAARHLGRAQHLARELRRLSPEYREFVKEAEKRLDELVDELEELAREAHLREAEELEA
B28: usp_38_diff_out_14_75_131 (protein)
chain: SEREELERRLEELRARLAALEAAGVITGRKVVKLGGALHVAELAIRAGRLEEARKILDIVEEALDDPERADEILDENEDFIVDTYKELALAEIEAEEAAR
B29: usp_38_diff_out_15_114_143 (protein)
chain: SEEEEAEEELRRLEIEEGLRVAEELLAELEELRKRGRLTPAREERLLLGLEGLAILAIELGDEELARRVLEALRALAEISSPETRARAEALAAELEAAMA
B30: usp_38_diff_out_14_75_133 (protein)
chain: SEREELEKRLEELRARLAALVAAGVISGRLEVELGAVLYTAELAIEAGKLEEAKKLLDIAEAALDDPANAKAILDANEDFIVSTYKELELERIEREEEEE
B31: usp_38_diff_out_14_75_134 (protein)
chain: SEKEELEERLAALEARLEALVAEGVISGRLEVELGAVLHTARLAIEAGRLEEARRLLDIAEEALADPARAREILRANEDFIVSTHLRLELERLAAEEAAR
B32: usp_38_diff_out_15_114_142 (protein)
chain: SAEEEAEEELRELEIKAGKDVAEELLEELKELRKRGRLTPAREERLLLGLRGLAILAIELKNKELAELVLEALEEFAKISDPETRAEAEKLAAELKKAMA

Target: T1, USP38, Q8NB14
Test: median log2 fold change of GCK-ALFA target abundance (FLAG IP / Myc IP barcode read proportion) (log2 ratio); each designed protein is fused to an ALFA-tag nanobody in HEK293 cells to bring the named protein to FLAG-tagged glucokinase (GCK); Myc marks an untargeted standard; higher = target protein stabilised (more abundant)
Conditions: target protein: 3xFLAG-MCP-GCK-ALFA reporter; HEK293 landing pad (RPLP)
How it was run: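 Binders fused to an ALFA nanobody were recombined as a library into HEK293 landing-pad cells, which were induced with 2 μg mL^−1 doxycycline and then transfected to express a FLAG-tagged target and a Myc-tagged standard. After 48 h, circular RNA barcodes recovered by anti-FLAG and anti-Myc immunoprecipitation of lysates were reverse transcribed, amplified and sequenced. Each binder's target abundance is the median log2 ratio of FLAG to Myc barcode read proportions, from barcodes present at ≥10^−7 in both replicates, binders carrying ≥3 barcodes per replicate, a 10^−6 pseudocount and pooled replicates.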

| Binder | median log2 fold change |
| --- | --- |
| B1 | 0.292 |
| B2 | 0.0216 |
| B3 | -0.0496 |
| B4 | -0.097 |
| B5 | 0.163 |
| B6 | 0.491 |
| B7 | 0.158 |
| B8 | -0.607 |
| B9 | 0.0749 |
| B10 | 0.0224 |
| B11 | 0.0109 |
| B12 | -0.576 |
| B13 | -0.492 |
| B14 | -0.63 |
| B15 | 0.232 |
| B16 | 0.113 |

| Binder | median log2 fold change |
| --- | --- |
| B17 | 0.234 |
| B18 | 0.261 |
| B19 | 0.0528 |
| B20 | 0.113 |
| B21 | -0.475 |
| B22 | -0.478 |
| B23 | 0.124 |
| B24 | 0.191 |
| B25 | -0.00832 |
| B26 | 0.0262 |
| B27 | -0.141 |
| B28 | 0.103 |
| B29 | -0.119 |
| B30 | 0.198 |
| B31 | 0.0715 |
| B32 | 0.0926 |
